Source: PubChem
Rows were chosen to be rich in hits. Some 1.6% of all compounds tested hit in one or more screens of this group.
V-ATPase pHluor – regulators of yeast V-ATPase proton transport. S. cerevisiae, pHLuorin cytosolic pH fluorescence. response, % at 10 µM. hit rate 0.37% among 350,000; in the data active = response mostly above about 7.3%, no sharp cut-off; inactive = mostly below about 5.4%; also: actives read high
GC-A act – GC-A (human) enzyme activation; P16066; HEK293 GC-A cells, cGMP TR-FRET, EC30 ANP; 0% at EC30 ANP, 100% saturating ANP; activation, % at 10 µM; hit rate 0.14% among 370,000; AID 1671463; in the data active = activation above about 40%
Efflux pump inh – inhibitors of Candida antifungal efflux pumps expressed in yeast; S. cerevisiae Candida pump triplex, Nile Red efflux; inhibition, % at 10 µM; hit rate 0.44% among 330,000;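 active = plate passing quality check with inhibition over a set limit, or well fluorescence over plate mean plus 4 SD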;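 also: Nile Red retained in pooled yeast measured as flow cytometry median fluorescence; 0% = buffer negative control and 100% = Enniatin B positive control; higher means more Nile Red kept so more efflux inhibition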
NSD2 inh – blocks human histone methyltransferase NSD2; O96028; NSD2 peptide methylation, AlphaScreen, 120 min; inhibition, % at 12.5 µM; hit rate 0.54% among 310,000; in the data active = inhibition above about 50%
GC-B act – GC-B (human) receptor activation. AID 1920062. hit rate 0.11% among 370,000. HEK293-GC-B cells, CNP EC30, cGMP TR-FRET; 0% at EC30 CNP, 100% saturating CNP. activation, % at 10 µM. P20594;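 active = activation at 10 µM reaching about 35% in either raw or pattern-adjusted values, limit read from the data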
Target sequence (P20594 whole entry, looked up): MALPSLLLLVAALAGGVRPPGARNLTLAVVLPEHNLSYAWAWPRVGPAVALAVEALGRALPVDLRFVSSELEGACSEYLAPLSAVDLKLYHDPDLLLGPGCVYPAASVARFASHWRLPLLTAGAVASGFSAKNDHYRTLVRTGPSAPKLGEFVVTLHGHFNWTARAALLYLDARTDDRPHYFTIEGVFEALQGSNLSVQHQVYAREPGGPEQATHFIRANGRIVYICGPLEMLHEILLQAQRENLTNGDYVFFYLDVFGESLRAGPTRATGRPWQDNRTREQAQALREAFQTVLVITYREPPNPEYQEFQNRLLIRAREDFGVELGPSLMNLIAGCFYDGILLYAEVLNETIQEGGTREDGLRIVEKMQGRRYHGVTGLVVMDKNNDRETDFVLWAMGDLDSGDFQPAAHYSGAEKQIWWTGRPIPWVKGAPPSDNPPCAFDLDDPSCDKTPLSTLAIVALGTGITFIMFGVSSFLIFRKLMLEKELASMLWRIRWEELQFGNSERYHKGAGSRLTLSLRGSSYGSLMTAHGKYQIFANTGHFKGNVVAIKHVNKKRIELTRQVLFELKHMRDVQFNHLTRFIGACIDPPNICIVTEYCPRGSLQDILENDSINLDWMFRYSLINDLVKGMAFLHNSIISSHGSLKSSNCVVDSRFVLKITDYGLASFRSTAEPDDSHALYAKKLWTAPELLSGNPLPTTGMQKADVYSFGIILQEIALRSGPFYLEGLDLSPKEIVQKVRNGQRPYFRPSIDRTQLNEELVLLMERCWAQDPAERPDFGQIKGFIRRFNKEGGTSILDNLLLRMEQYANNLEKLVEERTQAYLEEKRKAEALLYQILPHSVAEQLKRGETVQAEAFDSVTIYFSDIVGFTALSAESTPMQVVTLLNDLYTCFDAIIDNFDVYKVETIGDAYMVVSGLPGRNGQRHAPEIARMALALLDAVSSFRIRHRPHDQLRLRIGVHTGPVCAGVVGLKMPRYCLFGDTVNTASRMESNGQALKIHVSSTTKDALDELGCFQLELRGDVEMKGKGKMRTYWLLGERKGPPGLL
Rce1 inhib – blocks yeast Ras-converting enzyme; hit rate 0.27% among 290,000; yeast membranes, quenched prenylated peptide cleavage fluorescence; calls only; Q03530;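 active = fall in fluorescence gain of 50% or more versus controls, with final raw signal at or below 3038400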;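 also: plate controls were neutral control wells for no effect and wells lacking membranes for full effect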
Cmpd fluor yeast – counter-screen for efflux pump inhibitors: compound fluorescence; shares compounds with Efflux pump inh; S. cerevisiae AD/pABC3, flow cytometry; fluorescence ratio to DMSO, % at 10 µM; hit rate 4% among 1,700; AID 588517;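 active = fluorescence ratio to DMSO above its plate's cutoff, the plate mean ratio plus 5 SD, cut at about 210% in these data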;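 also: unstained yeast with no Nile Red so the signal is compound autofluorescence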
Mdr1 pump inh – inhibitors of Candida albicans Mdr1 efflux pump; shares compounds with Efflux pump inh; hit rate 1% among 1,700; inhibition, % at 10 µM; S. cerevisiae AD/CaMDR1, Nile Red efflux, flow cytometry; in the data active = inhibition above about 26%;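 also: 0% = DMSO vehicle and 100% = reference inhibitor; higher means more Nile Red retained so more efflux inhibition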
CaCdr2 efflux inh – blocks the Candida albicans Cdr2 efflux pump in yeast; shares compounds with Efflux pump inh; S. cerevisiae AD/CaCDR2, Nile Red retention, flow cytometry; Nile Red retention ratio vs DMSO, % at 10 µM; hit rate 4% among 1,700; AID 588520; in the data active = Nile Red retention ratio vs DMSO above about 190%;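 also: higher ratio means more blocking of Cdr2 efflux of the dye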
CaCdr1 efflux inh – inhibitors of Candida albicans Cdr1 efflux pump; shares compounds with Efflux pump inh; S. cerevisiae AD/CaCDR1, Nile Red efflux, flow cytometry; inhibition, % at 10 µM; hit rate 1% among 1,700; AID 588522;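 active = inhibition above the screen-wide mean plus twice its standard deviation, cut at about 32% in these data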
* = called active by the depositor; i = inactive; x = no result given; + = active, no number.

SMILES | V-ATPase pHluor | GC-A act | Efflux pump inh | NSD2 inh | GC-B act | Rce1 inhib | Cmpd fluor yeast | Mdr1 pump inh | CaCdr2 efflux inh | CaCdr1 efflux inh
COc1ccccc1C(=O)N(NC(=O)Oc1ccccc1)C(C)(C)C | 2 | 3 | 5.8* | -2 | 4 | i | 99 | 0 | 112 | 0
COc1cc(/C=C2\SC(=S)N(Nc3ncc(C(F)(F)F)cc3Cl)C2=O)ccc1O | 9 | -10 | 0 | 10 | -9 | i | 478* | 0 | 97 | 0
O=C(COC(=O)c1cccc(Cl)c1Cl)NCCN1C(=O)CSC1=O | 0 | -2 | 0 | 5 | -5 | i | 112 | 0 | 108 | 0
CN1CCN(c2ccccc2NC(=O)c2ccc(-c3ccc(Cl)c(Cl)c3)o2)CC1 | 3 | -26 | 8.1* | 0 | -17 | i | 85 | 0 | 102 | 0
O=C(c1ccc2c(c1)OCO2)N1CCC2(CC1)Oc1ccc(F)cc1C(=O)C21CC(c2ccc(Cl)cc2)=NO1 (stereo not given) | -3 | 1 | 23* | x | 1 | i | 107 | 26* | 110 | 1
CCN(CC)S(=O)(=O)c1cccc(C(=O)OCC(=O)NCCN2C(=O)CSC2=O)c1 | -2 | -1 | 0 | -3 | 3 | x | 92 | 0 | 85 | 0
FC(F)(F)c1cc(C(F)(F)F)c2ccc(Oc3ccccc3)nc2n1 | 0 | -2 | 0 | 5 | -4 | i | x | x | x | x
COc1ccc(/C=C/c2cccc[n+]2C)c(O)c1 | -2 | -12 | 0 | 11 | -10 | i | x | x | x | x
O=C(OCc1cn(Cc2cc(F)ccc2F)nn1)N1CCOCC1 | x | 2 | x | x | 1 | x | x | x | x | x
O=C1c2cccc3c([N+](=O)[O-])ccc(c23)C(=O)N1c1ccccn1 | -28 | 20 | 0.7* | -9 | 5 | i | 149 | 1 | 139 | 1
CCCCNS(=O)(=O)/C=C/c1cc(C)ccc1CNC(=O)OC(C)(C)C | x | -4 | x | x | 2 | x | x | x | x | x
CN(CC(=O)NC1CCCCCC1)S(=O)(=O)c1ccc(F)cc1 | -2 | 1 | 0 | -2 | 8 | i | x | x | x | x
O=C1Nc2ccccc2/C1=C/c1cnc(-c2ccccc2)[nH]1 | -11 | -6 | 0.8* | -3 | -11 | i | 111 | 0 | 435* | 1
CCOC(=O)[C@]12CCCC=C1N(Cc1ccc(OC)cc1)C(=O)[C@@H]2CC(=O)N1CCN(C(=O)C2CC2)CC1 | x | -3 | x | x | -1 | x | x | x | x | x
CCOC(=O)CNC(=O)CSc1nnc(-c2ccc(C(C)(C)C)cc2)n1-c1ccc(Cl)cc1 | x | -3 | x | 3 | -3 | x | x | x | x | x
N#C/C(=C/c1cn(-c2ccccc2)nc1-c1cccc(OCc2ccccc2)c1)C(=O)NCCCn1ccnc1 | 1 | 1 | 0 | 1 | 0 | i | x | x | x | x
CCCCc1ccc(-c2csc(/C(C#N)=C\c3ccco3)n2)cc1 | -3 | -3 | 0.6* | 4 | -8 | i | 112 | 0 | 91 | 0
CC1CC(C)CN(S(=O)(=O)c2cc(C(=O)O)c(Cl)s2)C1 (stereo not given) | -3 | -3 | 9.7* | 5 | -3 | i | 101 | 0 | 94 | 0
COc1ccc(C)cc1NC(=O)C(Sc1nncn1C)c1ccccc1 (stereo not given) | 2 | 5 | 0 | 29 | 0 | x | x | x | x | x
CCOC(=O)c1c(NC(=S)Nc2ccccc2)sc2c1CC(C)(C)SC2 | 0 | -3 | 0.5* | 0 | 0 | i | 202 | 6 | 245* | 4
O=C(COc1ccc(Br)cc1F)Nc1nnc(C2CC2)s1 | 0 | 0 | 0 | -1 | 2 | x | 95 | 0 | 85 | 0
CCOc1ccc(-c2cc(C(=O)OC)c3n(c2=O)CCC3)cc1 | x | 1 | x | x | -7 | x | x | x | x | x
O=C(Cn1c2ccccc2c(=O)c2ccccc21)Nc1ccccc1F | 0 | 3 | 17* | -2 | 5 | + | 98 | 0 | 103 | 0
c1ccc(-c2nnc3n2N=C(c2ccc4ccccc4c2)CS3)cc1 | x | 2 | x | 0 | 5 | x | x | x | x | x
CCOc1ccc(-c2c(C(=O)N/N=C/c3ccc(O)cc3)nnn2-c2nonc2N)cc1 | -3 | 0 | 0 | -3 | 3 | i | 98 | 0 | 101 | 0
SMILES | V-ATPase pHluor | GC-A act | Efflux pump inh | NSD2 inh | GC-B act | Rce1 inhib | Cmpd fluor yeast | Mdr1 pump inh | CaCdr2 efflux inh | CaCdr1 efflux inh
COc1ccc(C(=O)CC(=O)C(=O)Nc2ccc(Cl)cc2)cc1 | -2 | 0 | 1.4* | 4 | 3 | i | 82 | 0 | 172 | 1
COC(=O)CN1CCN(C(=O)c2nocc2C)CC1 | x | 3 | x | -1 | 4 | x | x | x | x | x
CCOC(=O)c1c(C)oc2c1c(C(c1ccccc1)N1CCOCC1)c(O)c1ccccc12 (stereo not given) | 2 | -4 | 0 | 0 | -8 | i | x | x | x | x
Cc1cc(F)ccc1S(=O)(=O)Nc1ccc(O)c(Sc2ncn[nH]2)c1 | 2 | 2 | 0 | 2 | -10 | i | 104 | 0 | 100 | 0
Cc1ccc(-n2nc(C)c(NC(=O)CCl)c2C)cc1 | 3 | -1 | 10* | 0 | 0 | i | 99 | 0 | 104 | 2
C[C@H](CO)N1C[C@H](C)[C@@H](CN(C)Cc2ccc(-c3ccccc3)cc2)Oc2c(NC(=O)Nc3ccc(C(F)(F)F)cc3)cccc2C1=O | 0 | -2 | 0 | x | -6 | x | 92 | 0 | 112 | 0
O=C(COC(=O)CSc1ccc2ccccc2c1)NC1CCCC1 | 1 | 3 | 25* | -1 | -5 | i | 115 | 0 | 108 | 0
C#CCNC(=O)C1=C[C@H](C2CCCCC2)C[C@H](OCc2ccc(CO)cc2)O1 | -1 | 0 | 0 | x | 1 | i | x | x | x | x
CCn1c(Cc2cccs2)nnc1SCC(=O)Nc1ccc(Cl)cc1C | x | -3 | x | -1 | -10 | x | x | x | x | x
Cc1cccc(N(C)S(=O)(=O)c2ccc3[nH]cc(C(=O)N4CCOCC4)c(=O)c3c2)c1 | 2 | -2 | 0 | 0 | 5 | i | x | x | x | x
CCOC(=O)C1CCCN(Cc2cc(Br)ccc2OC)C1 (stereo not given) | 1 | -12 | 0 | x | -12 | x | x | x | x | x
COc1ccccc1Cn1c(=O)c2ccccc2n2c(SCC(=O)N3CCCCC3)nnc12 | 0 | -3 | 1.6* | -2 | -2 | i | 111 | 0 | 110 | 0
O=C(NCc1cccs1)C1CCCN(S(=O)(=O)c2ccccc2)C1 (stereo not given) | x | 1 | x | 4 | -6 | x | x | x | x | x
O=C(c1ccccc1C(F)(F)F)N1CCC(Oc2cccnc2)CC1 | x | 4 | x | x | 2 | x | x | x | x | x
